Screening data (PubChem BioAssay)
AMA1-RON2 inh: qHTS for Inhibitors of AMA1-RON; Towards Development of Antimalarial Drug Lead: Primary Screen. Plasmodium falciparum AMA1 (3D7) - RON2 peptide interaction. AlphaScreen AMA1-biotinylated RON2 peptide binding. Potency, µM (top dose mostly 58.2 µM), for inactives: at the top dose activity change, negative = inhibition, hits mostly inhibitors. 360,000 compounds, 0.2% hits;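 also: 0% = vehicle wells and -100% = peptide control; nearly all actives have a fitted effect of over 45% in size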
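AMA1 (3D7) with his tag at 25 nM final met compounds first, then biotinylated RON2 peptide at 25 nM; detection used donor plus acceptor beads, 10 µg/mL apiece, read by AlphaScreen after 30 min at room temperature.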
Pf growth 48h: Primary qHTS for delayed death inhibitors of the malarial parasite plastid, 48 hour incubation; P. falciparum luciferase growth in erythrocytes, 48 h; Potency, µM (doses to about 28.7 µM), for inactives: top-dose activity change, negative = inhibition, most hits filed as inhibitors; 310,000 compounds, 5.9% hits; also: % is scaled to controls: 0 for no effect and ±100 for the full control effect
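Cell-based growth assay: transgenic P. falciparum expressing firefly luciferase, cultured in red cells within RPMI 1640 containing 0.5% w/v Albumax, 24 mM bicarbonate and gentamycin. A drop in luciferase activity indicates inhibition.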
SARS PLpro yeast: qHTS of Yeast-based Assay for SARS-CoV PLP; S. cerevisiae expressing SARS-CoV PLpro, growth rescue; Potency, µM (titrated, usually from 32.9 µM), for inactives: at the top dose activity, positive = growth rescue, hits mostly activators; 330,000 compounds, 0.19% hits; AID 485353, 2010; calls by dose curve; also: 0% is about no effect; nearly all actives have a fitted effect of over 55% in size
Pf growth 96h: Primary qHTS for delayed death inhibitors of the malarial parasite plastid, 96 hour incubation. P. falciparum luciferase reporter growth, 96 h. Potency, µM (doses to about 28.7 µM), for the others: at the highest dose activity change, negative = inhibition, usual class: inhibitors. 320,000 compounds, 6.9% hits. AID 504834, 2011; also: % is scaled to controls: 0 for no effect and ±100 for the full control effect
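Cell-based qHTS: luciferase-tagged P. falciparum in erythrocytes (2% hematocrit, 0.05% parasitemia final) incubated with compounds for 96 hours, 37 C, 5% CO2; luciferase detection reagent then added and luminescence measured.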
* hit, by the source's call; ? = inconclusive; nt = no result shown; [ ] = remark or other dose. Shown are actives, neighbours in structure and some others; about 9.4% of the full set was active somewhere. Unless noted, calls follow the shape of the dose curve; as a rule, active = well fitted curve in the direction sought with a large enough effect; inconclusive = small, poorly fitted or top-dose-only effect, or another doubt; inactive = no such curve, though single readings can be large; an effect the other way counts as inactive or inconclusive. Potency is read from the fitted curve at half-maximal effect.

SMILES	AMA1-RON2 inh	Pf growth 48h	SARS PLpro yeast	Pf growth 96h
O=C(NC1=NCCS1)c1cc(-c2ccc(F)cc2)nc2ccccc12	49.2%	47.5%	-78.3%	30.0%
CCOc1c(Br)cc(/C=N\NC(=O)c2ccccc2)cc1OC	-4.7%	5.22µM*	-5.5%	8.28µM*
Cc1ccc(NS(=O)(=O)c2ccc(N3C(=O)CCC3=O)cc2)cc1	-9.5%	nt	5.5%	21.4%
Cc1ccc(S(=O)(=O)N2CCN(C(=O)C(F)(F)F)C2c2ccc(N(C)C)cc2)cc1 (centres undefined)	12.0%	33.1%	-4.8%	13.1µM*
CCOC(=O)c1ccc(NC(=O)C2CCCN(S(=O)(=O)c3ccc(F)cc3)C2)cc1 (centres undefined)	4.5%	nt	-10.8%	8.28µM*
C/C(=N\NC(=O)c1cc(-c2cccc(OC(C)C)c2)nc2ccccc12)c1cccnc1	77.5%	?	6.3%	13.1µM*
COc1cc(-c2ccc3c(=O)c4ccccc4n(C)c3c2)cc(OC)c1OC	48.1%	?	-3.5%	4.65µM*
Cc1ccc(S(=O)(=O)N2CC(=NO)C2)cc1	22.5%	8.8%	-1.2%	13.1µM*
CCOC(=O)N1CCC(=NNc2ncc(C(F)(F)F)cc2Cl)CC1	32.6%	0.9%	-2.9%	26.2%
Cn1cccc1Cc1nnc(SCC(=O)Nc2ccccc2F)n1-c1ccc(F)cc1	15.6%	13.1µM*	-9.6%	?
Cc1ccc(-n2nc(CC#N)c(C#N)c2N)cc1Cl	-13.4%	12.2%	10.9%	3.3%
O=C(NNC(=O)c1csc(-c2cccnc2)n1)c1ccccc1	113.2%	?	0.0%	10.4µM*
CCOC(=O)C1(Cc2ccccc2C)CCCN(C(=O)c2ccc3nccnc3c2)C1 (centres undefined)	1.9%	13.1µM*	7.2%	-23.4%
Cc1cc(C(F)(F)F)n(-c2nc(C(=O)NN)cs2)n1	97.9%	19.8%	0.2%	7.38µM*
N#Cc1c2c(c(NCCOCCO)n3c1nc1ccccc13)CCCC2	15.0%	?	-1.0%	-16.2%
CC(NC(=O)c1cn(C)c2ccc(S(=O)(=O)N3CCCC3)cc2c1=O)c1ccccc1 (centres undefined)	8.0%	11.7µM*	-1.3%	11.7µM*
Cc1c(C(=O)NCc2ccc3c(c2)OCO3)sc2nc(-c3ccccc3)cn12	-0.5%	nt	7.1%	?
N#CC(C#N)=Cc1cc(O)c(O)c(O)c1	nt	7.57µM*	nt	10.7µM*
Clc1ccc(-c2csc(=Nc3cccnc3)n2CCCn2ccnc2)cc1Cl	-8.9%[2.32 µM]	11.7µM*	9.6%	4.65µM*
CC(C)(C)C(=O)Nc1ccc(N2CCN(C(=O)c3cccs3)CC2)cc1	-1.9%	nt	nt	nt
COc1ccc(S(=O)(=O)N2CCN(C3Cc4ccccc4C3)CC2)cc1	-1.5%	47.8%	13.0%	10.4µM*
CCOC(=O)C1C2C=CC3(CN(Cc4ccco4)C(=O)C13)O2 (centres undefined)	17.0%	-21.4%	8.7%	-9.4%[5.75 µM]
COc1ccc(S(=O)(=O)N(C)c2ccc(C(=O)Nc3cccnc3)cc2)cc1	23.9%	?	7.5%	?
Cc1ccc(S(=O)(=O)N2CCN(C(=O)COC(=O)COc3ccc(Br)cc3)CC2)c(C)c1	0.0%	nt	nt	nt
COc1cc(C(=O)NCCc2cc3c(OC)ccc(OC)c3[nH]c2=O)cc(OC)c1OC	-1.3%	?	-0.2%	?
SMILES	AMA1-RON2 inh	Pf growth 48h	SARS PLpro yeast	Pf growth 96h
CCOc1ccc(NC(=O)c2ccco2)c([N+](=O)[O-])c1	0.8%	199.6%	15.8%	0.586µM*
Nc1nc(CN2CCC(Cc3ccccc3)CC2)nc(Nc2ccccc2)n1	-5.8%	nt	-7.2%	7.38µM*
Cc1ccccc1-c1nn(-c2ccccc2)cc1C(=O)NCC(c1ccco1)N1CCCC1 (centres undefined)	-9.7%	?	-8.4%	-46.3%
COc1ccccc1C1CCN(C(=O)c2ccc(C(C)(C)C)cc2)CC1	-8.9%	11.7µM*	-3.7%	7.38µM*
CCOc1ccccc1N(CC(=O)Nc1ccccc1C(=O)N1CCOCC1)S(C)(=O)=O	-1.6%	3.2%	2.4%	10.4µM*
Cc1cccc(C)c1NC(=O)CN1CCN(CCCC(c2ccc(F)cc2)c2ccc(F)cc2)CC1	3.8%	11.7µM*	nt	4.55µM*
COc1cc(/C=C/C(=O)c2ccc([N+](=O)[O-])o2)ccc1O	21.5%	13.1µM*	0.6%	?
Cc1c(NC(=S)NC(=O)c2cc3ccccc3o2)cccc1C(=O)O	16.1%	20.6%	-5.2%	-11.0%
Cc1ccc(Cl)cc1NC(=O)COC(=O)C1CCCC1	4.2%	22.3%	-1.9%	2.7%
Cc1cc2ncn(C3CC(O)C(CO)O3)c2cc1C (centres undefined)	-6.9%	nt	nt	nt
N#C/C(=C/C=C/c1ccccc1)C(=O)Nc1ccccc1	-2.5%	3.29µM*	9.3%	?
Cc1oc2c(CN3CCCC3)c(O)ccc2c(=O)c1Oc1ccccc1Br	13.4%	1.65µM*	1.3%	5.6%
Cc1cc(C)c2cccc(NC(=S)NC(=O)c3ccccc3)c2n1	61.1%	10.4µM*	?	1.85µM*
Cc1csc(NC(=O)NCC2CCCC(CNC(=O)Nc3nc(C)cs3)C2)n1 (centres undefined)	-16.3%	11.7µM*	5.2%	?
COc1ccc(C(=O)N/N=C/C(C)c2ccccc2)cc1OC (centres undefined)	27.9%	-9.0%	1.6%	-5.9%
COc1ccccc1C(=O)COC(=O)C(CCSC)NC(=O)COc1ccccc1 (centres undefined)	2.5%	?	0.2%	-2.4%
CSc1ccc(C(=S)N2CCN(C(c3ccccc3)c3ccccc3)CC2)cc1	?	nt	9.1%	5.22µM*
COc1ccc(NC(=O)CSCC(=O)Nc2cccc3ncccc23)cc1	-12.9%	22.4%	-5.4%	10.0%
COC(=O)c1cc2sccc2n1CC(=O)Nc1ccc(OC)c(OC)c1OC	-9.4%	2.08µM*	0.8%	20.0%
